Screening data deposited in PubChem by National Center for Advancing Translational Sciences (NCATS).
FMDV Renilla: shows antiviral activity in FMDV Renilla assay; hit rate 0.32% among 120,000; AID 1745857; Potency, µM (titrated, usually from 57.5 µM), for inactives: top-dose activity change, negative = inhibition, most hits filed as inhibitors; FMDV replicon cells, Renilla luciferase signal; also: nearly all actives have a fitted effect of over 55% in size
FMDV antiviral: shows antiviral activity against foot and mouth disease virus; Potency, µM (series often up to 57.5 µM), inactives show top-dose activity change, negative = inhibition, hits mostly inhibitors; FMDV antiviral cell assay, firefly luciferase signal; hit rate 0.23% among 120,000; AID 1745856; also: nearly all actives have a fitted effect of over 60% in size
* marks the source's active call; other numbers are inactive results. Most compounds without a hit are left out; they make up all but 0.45% or so of the library. Calls follow the shape of the full dose curve. % is scaled to controls: 0 for no effect and ±100 for the full control effect; potency is read from the fitted curve at half-maximal effect.

COc1cc(-c2nc(-c3ccc(Br)cc3)no2)cc(OC)c1OC was read as FMDV Renilla -7.8% and FMDV antiviral 0.398µM*.
CCOc1ccc(-c2nnc(SCC(=O)Oc3ccccc3)o2)cc1 was read as FMDV Renilla -3.5% and FMDV antiviral 3.55µM*.
Cc1cc2c(cc1C)N(Cc1ccc(Cl)cc1)C1=NCCCN12 was read as FMDV Renilla inconclusive and FMDV antiviral 20µM*.
Screening COc1ccc(Cl)cc1-n1c(/C=C/c2cccc3ccccc23)nc2ccccc2c1=O returned FMDV Renilla 23.5% and FMDV antiviral -23.3%.
`O=C(Cn1c(=O)oc2cc(S(=O)(=O)N3CCCCC3)ccc21)NCc1ccc(F)cc1` gave FMDV Renilla -14.7% and FMDV antiviral 14.7%.
COc1ccc(-c2c(C)c3ccc(OC(C)=O)c(C)c3oc2=O)cc1 was read as FMDV Renilla 12.8% and FMDV antiviral 16.9%.
Screening O=C(NCCc1cccnc1)C12CC3CC(CC(C3)C1)C2 returned FMDV Renilla 5.9% and FMDV antiviral 1.9%.
Screening Cc1cccc(NC(=O)CCl)c1 returned FMDV Renilla 31.6µM* and FMDV antiviral inconclusive.
Screening CCCn1c(-n2nc(C)cc2C)nc2c1c(=O)n(CCc1ccccc1)c(=O)n2C returned FMDV Renilla inconclusive and FMDV antiviral -24.5%.
COc1cc(C(=O)Nc2ccccc2-c2nc(-c3ccccc3)no2)cc(OC)c1OC was read as FMDV Renilla -3.1% and FMDV antiviral 2.8%.
`Cc1ccc(Cl)cc1N1CCN(C(=O)C2CCN(c3nnc(-n4c(C)ccc4C)s3)CC2)CC1` gave FMDV Renilla inconclusive and FMDV antiviral 10µM*.
For O=C(NCCNCc1c[nH]c2ccccc12)c1ccccc1F the results were FMDV Renilla -27.9% and FMDV antiviral -21.7%.
Screening CC(C)c1ccc(C(=O)Cn2cnc3c2c(=O)n(C)c(=O)n3C)c(C(C)C)c1 returned FMDV Renilla 10µM* and FMDV antiviral 10µM*.
For Cc1[nH]c2ccccc2c1C(=O)C(C)OC(=O)c1ccc2c(c1)NC(=O)CS2 (stereo unspecified) the results were FMDV Renilla inconclusive and FMDV antiviral 35.5µM*.
Screening COc1cccc(Nc2nc3ccccc3nc2NS(=O)(=O)c2cccc(Cl)c2)c1 returned FMDV Renilla 32.5% and FMDV antiviral inconclusive.
Screening CCOC(=O)Cc1ccc(NC(=O)n2ncc3c(C)cccc32)cc1 returned FMDV Renilla -3.1% and FMDV antiviral inconclusive.
CCCCOc1ccc(C(=O)NCCS(=O)(=O)N2CCN(c3ccc(F)cc3)CC2)cc1 was read as FMDV Renilla -12.3% and FMDV antiviral -16.4%.
Cc1[nH]c2c(Cl)cccc2c1C was read as FMDV Renilla -5.2% and FMDV antiviral -2.0%.
O=C(Nc1ccccc1)C1CC(=O)N(Cc2ccccc2)c2nc3ccccc3n21 (stereo unspecified) was read as FMDV Renilla 21.4% and FMDV antiviral 5.8%.
`CC1=CCC2C(C)(C)CCCC2(C)C1CC/C(C)=C/CC/C(C)=N/NC(N)=O` (stereo unspecified) gave FMDV Renilla -10.1% and FMDV antiviral -3.6%.
`CCOc1ccc(N(C(=O)c2cc(OC)c(OC)c(OC)c2)C2C=CS(=O)(=O)C2)cc1` (stereo unspecified) gave FMDV Renilla -8.6% and FMDV antiviral -8.9%.
For CCS(=O)(=O)c1ncc(Cl)c(C(=O)Nc2c(C(=O)Nc3cccc(C)c3)oc3ccccc23)n1 the results were FMDV Renilla 10.1% and FMDV antiviral 41.8%.
Screening O=C(Cc1ccc(F)cc1)N(Cc1cccc2[nH]ccc12)C1CC1 returned FMDV Renilla 82.1% and FMDV antiviral 24.8%.
COc1cc(CN(C(=O)COc2ccc(Br)cc2)c2ccccn2)cc(OC)c1OC was read as FMDV Renilla 22.4µM* and FMDV antiviral -42.4%.
`COc1ccc(-c2c(C)oc3cc(OCC(=O)OC(C)(C)C)ccc3c2=O)cc1OC` gave FMDV Renilla inconclusive and FMDV antiviral 28.2µM*.
O=C(C1CCC(CNS(=O)(=O)c2ccc(Br)s2)CC1)N1CCN(c2ccccc2Cl)CC1 (stereo unspecified) was read as FMDV Renilla -1.3% and FMDV antiviral -5.9%.
`O=C(NCc1cccs1)c1nn(-c2ccccc2Cl)nc1CO` gave FMDV Renilla 21.3% and FMDV antiviral inconclusive.
`O=C(CSc1nncn1-c1ccccc1)Nc1cccc(S(=O)(=O)N2CCCCC2)c1` gave FMDV Renilla 17.7% and FMDV antiviral 15.2%.
`COc1ccc(-c2noc(CCCC(=O)Nc3cccc(Cl)c3C)n2)cc1` gave FMDV Renilla -12.4% and FMDV antiviral -14.2%.
Screening CCCN1CCN(c2cc(C(=O)O)c3cc(NC(=O)c4ccccc4C)ccc3n2)CC1 returned FMDV Renilla -1.5% and FMDV antiviral 3.2%.
Screening COc1ccc(CCNc2oc(COc3ccc(Cl)cc3)nc2C#N)cc1OC returned FMDV Renilla inconclusive and FMDV antiviral 28.2µM*.
COc1ccc(NC(=O)CCn2cnc3onc(-c4ccc(F)cc4)c3c2=O)cc1OC was read as FMDV Renilla 3.98µM* and FMDV antiviral inconclusive.
For COc1cc(CN2CCC(C(O)(c3ccccc3)c3ccccc3)CC2)ccc1OCc1ccccc1 the results were FMDV Renilla 35.5µM* and FMDV antiviral inconclusive.
